From PubChem BioAssay
Measured potencies and affinities stand elsewhere. Results filed as inconclusive are left out. Active and inactive are the calls of the source. Unless noted, no rule for the calls is given here.

What was measured:
[1] = cytotoxicity in PAX8-dependent RMG-1 cells, dose response, cell-based, cherry-pick (AID 687029;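 active = signal drop whose fitted half-maximal concentration is at most twice the top valid dose, in every test run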;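 also: cells exposed to compound for 96 hours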)
[2] = cytotoxicity in IOSE-T80 ovarian epithelial cells, dose response, selectivity assay for PAX8 inhibitor project, cell-based, cherry-pick (AID 687032;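 active = fitted half-maximal concentration for viability loss no higher than twice the top valid dose, in every repeat run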;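 also: cells exposed to compound for 96 h before reading; 0% = neutral control wells and -100% = 2 µM mitoxantrone kill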)
[3] = inhibitors of CMV-promoter luciferase reporter, dose response, counter-screen for Pax8 inhibitor project, cell-based, HEK293, luminescence, dry powder (AID 743020;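 active = signal-lowering compounds whose fitted half-maximal concentration is at or below twice the top tested dose in every run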;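 also: HEK293 cells stably expressing the CMV luciferase reporter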)
[4] = IOSE-T80 ovarian epithelial cell cytotoxicity, dose response, cytotoxicity control for PAX8 inhibitor project, plate reader, dry powder samples (AID 743045);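 also: 0% = neutral control median and -100% = positive control median; more negative values mean more cell killing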
[5] = A2780 ovarian cancer cell cytotoxicity, dose response, cytotoxicity control, plate reader, dry powder samples (AID 743046);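 also: 0% = neutral control wells and -100% = cytotoxic reference compound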
[6] = cytotoxicity in OVCAR8 ovarian cancer cells, dose response, PAX8 project, cell-based, plate reader, dry powder samples (AID 743197)
[7] = NIH:OVCAR-3 ovarian cancer cell cytotoxicity, dose response, PAX8 inhibitor project, plate reader, dry powder samples (AID 743044); conditions: max activity: at 35 µM, active compounds read low unless noted
[8] = IGROV1 ovarian cancer cell cytotoxicity, dose response, PAX8 inhibitor project, plate reader, dry powder samples (AID 743043);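 also: more negative means fewer viable cells or more cytotoxicity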
[9] = non-specific cell cytotoxicity, dose response, cytotoxicity control for PAX8 inhibitor project, plate reader, dry powder samples (AID 743021)

C[C@@H]1CN([C@@H](C)CO)C(=O)Cc2cc(NS(=O)(=O)c3ccc(Cl)cc3)ccc2O[C@@H]1CN(C)CC1CCCCC1
inactive: outcome [1] | outcome [2] | outcome [3] | outcome [4] | outcome [5] | outcome [6]

COc1ccc(NC(=O)N2CC(=O)N3[C@H](C2)[C@H](c2ccc(/C=C/c4ccccc4)cc2)[C@@H]3CO)cc1
inactive: outcome [1] | outcome [2] | outcome [3] | outcome [4] | outcome [6]

C[C@@H]1CCCCO[C@H](CN(C)Cc2ccc(Cl)c(Cl)c2)[C@@H](C)CN([C@@H](C)CO)C(=O)c2cc(NC(=O)c3ccccc3)ccc2O1
inactive: outcome [1] | outcome [2] | outcome [3] | outcome [4] | outcome [5]

COc1ccc(NC(=O)N2CC(=O)N3[C@@H](CO)[C@@H](c4ccc(/C=C/c5ccccc5)cc4)[C@@H]3C2)cc1
inactive: outcome [1] | outcome [2] | outcome [3] | max activity [7] 30.3% [at 16 µM, active compounds read low] | outcome [4] | outcome [5]

CCS(=O)(=O)N1CC(=O)N2[C@H](CO)[C@@H](c3ccc(-c4ccccc4F)cc3)[C@H]2C1
inactive: outcome [1] | outcome [2] | outcome [3] | outcome [4] | outcome [5]

Cc1ccc(S(=O)(=O)Nc2ccc3c(c2)CC(=O)N([C@@H](C)CO)C[C@H](C)[C@@H](CN(C)Cc2ccc(Oc4ccccc4)cc2)O3)cc1
inactive: outcome [1] | outcome [2] | outcome [3] | outcome [8] | outcome [6]

Cc1ccccc1-c1ccc(C2[C@@H]3CN(C(=O)Nc4cccc(F)c4)C[C@H]2N3)cc1 (some centres not stated)
inactive: outcome [1] | outcome [2] | outcome [3] | outcome [4] | outcome [5] | outcome [6]

COc1ccc2c3c(n(C)c2c1)[C@H](CO)NCC31CCN(Cc2cc(-c3ccccc3)on2)CC1
inactive: outcome [1] | outcome [2] | outcome [3] | max activity [7] 40.6% [at 0.5 µM, active compounds read low] | outcome [4] | outcome [5]

O=C1CN(S(=O)(=O)Cc2ccccc2)C[C@@H]2[C@@H](c3ccc(C#Cc4ccc(F)cc4)cc3)[C@@H](CO)N12
inactive: outcome [1] | outcome [2] | outcome [3] | max activity [7] -59.7% [at 16 µM, active compounds read low] | outcome [4] | outcome [5]

C[C@@H]1CN([C@H](C)CO)C(=O)c2cc(NC(=O)Nc3ccc(C(F)(F)F)cc3)ccc2O[C@@H](C)CCCCO[C@H]1CN(C)Cc1ccc2c(c1)OCO2
inactive: outcome [1] | outcome [2] | outcome [3] | max activity [7] -34.3% | outcome [4] | outcome [5]

C[C@H](CO)N1C[C@H](C)[C@@H](CN(C)S(=O)(=O)c2ccc(Cl)cc2)OCCCC[C@H](C)Oc2ccc(NS(=O)(=O)c3ccccc3)cc2C1=O
inactive: outcome [1] | outcome [2] | outcome [3] | outcome [8] | outcome [5] | outcome [6]

C[C@@H]1CN([C@@H](C)CO)C(=O)Cc2cc(NS(=O)(=O)c3ccccc3)ccc2O[C@H]1CN(C)Cc1ccc(C(F)(F)F)cc1
inactive: outcome [1] | outcome [2] | outcome [3] | outcome [4] | outcome [5]

CCc1cnc(N2[C@@H](C#N)[C@@H](c3ccc(C#CC(C)C)cc3)[C@@H]2CO)s1
inactive: outcome [1] | outcome [2] | outcome [3] | max activity [7] 27.5% [at 1 µM, active compounds read low] | outcome [4] | outcome [6]

N#C[C@H]1[C@@H](c2ccc(C#Cc3ccc(F)cc3)cc2)[C@H](CO)N1C(=O)C1CCCC1
inactive: outcome [1] | outcome [2] | outcome [3] | outcome [4]

O=C(Nc1ccc(F)cc1)N1C[C@@H]2N[C@H](C1)C2c1ccc(-c2ccccc2F)cc1 (some centres not stated)
inactive: outcome [1] | outcome [2] | outcome [3] | outcome [4] | outcome [5]

C[C@@H]1CCCCO[C@H](CN(C)CC2CCCCC2)[C@H](C)CN([C@H](C)CO)C(=O)c2cc(NS(=O)(=O)c3ccccc3)ccc2O1
inactive: outcome [1] | outcome [2] | outcome [3] | outcome [4] | outcome [5]

COc1ccc(-c2ccc(C3[C@@H]4CN(Cc5cc(OC)cc(OC)c5)C[C@H]3N4)cc2)cc1 (some centres not stated)
inactive: outcome [1] | outcome [2] | outcome [3] | max activity [7] -15.8% [at 16 µM, active compounds read low] | activity change, negative = cytotoxicity [4] 6.64% [at 8 µM] | outcome [5]

C[C@@H]1CN([C@H](C)CO)C(=O)c2cc(NC(=O)CCCCCC(=O)Nc3ccccc3N)ccc2O[C@@H]1CN(C)Cc1ccc(C(F)(F)F)cc1
inactive: outcome [1] | outcome [2] | outcome [3] | outcome [4] | outcome [5] | outcome [6]

O=C(C1CCC1)N1CC(=O)N2[C@H](CO)[C@H](c3ccc(C#CCc4ccccc4)cc3)[C@H]2C1
inactive: outcome [1] | outcome [2] | outcome [3] | outcome [4]

Cc1ccc(S(=O)(=O)Nc2ccc3c(c2)C(=O)N([C@@H](C)CO)C[C@@H](C)[C@H](CN(C)Cc2ccc(C(F)(F)F)cc2)OCCCC[C@@H](C)O3)cc1
inactive: outcome [1] | outcome [2] | outcome [3] | outcome [4] | outcome [5]

O=C(Nc1cccc(F)c1)N1C[C@@H]2N[C@H](C1)C2c1ccc(-c2ccc(F)cc2)cc1 (some centres not stated)
inactive: outcome [1] | outcome [2] | outcome [3] | outcome [5] | outcome [6]

Cc1ccc(-c2ccc(C3[C@@H]4CN(C(=O)Nc5ccc(C(F)(F)F)cc5)C[C@H]3N4)cc2)cc1 (some centres not stated)
inactive: outcome [1] | outcome [2] | outcome [3] | outcome [8] | outcome [5]

O=C(Nc1cccc(F)c1)N1CCCCN2[C@H](CO)[C@@H](c3ccc(-c4ccccc4F)cc3)[C@H]2C1
inactive: outcome [1] | outcome [2] | outcome [3] | outcome [4] | outcome [5] | outcome [6]

COc1ccc(S(=O)(=O)N2CCCCN3[C@H](CO)[C@H](c4ccc(C#CC(C)C)cc4)[C@H]3C2)cc1
inactive: outcome [5]

COc1ccc(S(=O)(=O)Nc2ccc3c(c2)C(=O)N([C@@H](C)CO)C[C@H](C)[C@H](CN(C)Cc2ccc(C(F)(F)F)cc2)OCCCC[C@H](C)O3)cc1
inactive: outcome [5]

CNC[C@@H](CC1CCCCC1)NC[C@H](CC(C)C)NCCc1cccc(C(F)(F)F)c1
inactive: outcome [1] | outcome [2] | outcome [9]

CCOc1ccc(CCN2C(=S)N([C@@H](Cc3ccc(O)cc3)CN3CCC[C@@H]3CN3C(=S)NC[C@@H]3CC(C)C)C[C@@H]2Cc2ccc(O)cc2)cc1
inactive: outcome [1] | outcome [2] | outcome [9]

Cc1ccc(C(=O)c2cc([N+](=O)[O-])ccc2N2CCCCC2)cc1
inactive: outcome [1] | outcome [2] | outcome [9]

CC(C)(C)OC(=O)NCCCC[C@H](NC(=O)c1[nH]cnc1C(=O)N[C@@H](Cc1ccccc1)C(=O)OC(C)(C)C)C(=O)OC(C)(C)C
inactive: outcome [1] | outcome [2] | outcome [9]

C[C@H]1CCCCO[C@H](CN(C)C(=O)Nc2ccc(C(F)(F)F)cc2)[C@@H](C)CN([C@@H](C)CO)C(=O)c2cc(NC(=O)Nc3ccc(F)cc3)ccc2O1
inactive: outcome [1] | outcome [2] | outcome [9] | outcome [8]

O=C(O)CCCN1C(=O)/C(=C\C(Cl)=C\c2ccccc2)SC1=S
inactive: outcome [1] | outcome [2] | outcome [9]

CCOC(=O)c1cnc2ccc(C(=O)OC)cc2c1Nc1ccc(C(=O)O)cc1
inactive: outcome [1] | outcome [2] | outcome [9]

Cc1[nH]c2ccccc2c(=O)c1C(=O)/C=C/c1ccccc1
inactive: outcome [1] | outcome [2] | outcome [9]

Cc1ccc(S(=O)(=O)N(C)C[C@@H]2Oc3ccc(NC(=O)Nc4ccc(C(F)(F)F)cc4)cc3CC(=O)N([C@H](C)CO)C[C@@H]2C)cc1
inactive: outcome [1] | outcome [2] | outcome [9]

COc1cc(NC(=O)Cn2ncc(Cl)c(Cl)c2=O)c(C)cc1[N+](=O)[O-]
inactive: outcome [1] | outcome [2] | outcome [9]

CC(C)N1CCc2c(sc(NC(=O)c3ccc([N+](=O)[O-])o3)c2C(N)=O)C1
inactive: outcome [1] | outcome [2] | outcome [9]

CC1CCN(CCc2nc3cc(NS(=O)(=O)c4ccccc4)ccc3n2C)CC1
inactive: outcome [1] | outcome [2] | outcome [9]

CC(=O)Nc1cc(-c2cccc(C(=O)NCCN(C)C)c2)cn2c(-c3cccc(C(F)(F)F)c3)cnc12
inactive: outcome [1] | outcome [2] | outcome [9]

COc1cc(/C=N/NS(=O)(=O)c2ccc(C)cc2)ccc1OCc1ccc(C(=O)O)cc1
inactive: outcome [1] | outcome [2] | outcome [9]

CCS(=O)(=O)N1Cc2ccccc2CC1C(=O)Nc1nnc(SCc2c(Cl)cccc2Cl)s1 (configuration not stated)
inactive: outcome [1] | outcome [2] | outcome [9]

C#CCN(C[C@@H]1[C@@H](OC(=O)Nc2cccs2)[C@@H](OC(=O)Nc2cccs2)Cn2c(=O)ccc(=O)n21)S(=O)(=O)c1ccc(C)cc1
inactive: outcome [1] | outcome [2] | outcome [9]

COc1cc(/C=N\NC(=O)c2ccc(-c3ccccc3)cc2)cc(OC)c1OC(C)=O
inactive: outcome [1] | outcome [2] | outcome [9]

Oc1ccc2ccccc2c1N=Nc1nccs1
inactive: outcome [1] | outcome [2] | outcome [9]

COc1ccc(OC)c(-c2nnc3n2N=C(c2ccc(OC)c(OC4CCOC4)c2)CS3)c1 (configuration not stated)
inactive: outcome [1] | outcome [2] | outcome [9]

C#CCN(C[C@@H]1[C@@H](OC(=O)NCc2ccc(OC)c(OC)c2)[C@@H](OC(=O)NCc2ccc(OC)c(OC)c2)Cn2c(=O)ccc(=O)n21)S(=O)(=O)c1ccc(C)cc1
inactive: outcome [1] | outcome [2] | outcome [9]

Cc1ccc(S(=O)(=O)Nc2ccc3c(c2)C(=O)N([C@H](C)CO)C[C@H](C)[C@@H](CN(C)Cc2ccc(C(F)(F)F)cc2)OCCCC[C@H](C)O3)cc1
inactive: outcome [1] | outcome [2] | outcome [9]

CC(=O)N1CCc2c(sc(NC(=O)c3ccc([N+](=O)[O-])o3)c2C#N)C1
inactive: outcome [1] | outcome [2] | outcome [9]

COC(=O)c1ccccc1-c1c2ccc(=N)cc-2oc2cc(N)ccc12
inactive: outcome [1] | outcome [2] | outcome [9]

COc1c(C=O)c2c(c(OC)c1OC)-c1ccc(OC)c(=O)cc1C(NC(C)=O)CC2 (configuration not stated)
inactive: outcome [1] | outcome [2] | outcome [9]

Cn1nnnc1Sc1ncnc2scc(-c3cccc(F)c3)c12
inactive: outcome [1] | outcome [2] | outcome [9]

C[C@@H]1CCCCO[C@@H](CN(C)CC2CCCCC2)[C@H](C)CN([C@H](C)CO)C(=O)c2cc(NS(=O)(=O)c3ccc(Cl)cc3)ccc2O1
inactive: outcome [1] | outcome [2] | outcome [9]

C=C1C(=O)O[C@@H]2C[C@@H](C)[C@@H]3C=CC(=O)[C@@]3(C)[C@@H](OC(C)=O)[C@H]12
inactive: outcome [1] | outcome [2] | outcome [9]

CC[C@@]1(O)C(=O)OCc2c1cc1n(c2=O)Cc2cc3c(N)cccc3nc2-1
inactive: outcome [1] | outcome [2] | outcome [9]

N#CC1(NC(=O)Cn2ncc(Cl)c(Cl)c2=O)CCCCC1
inactive: outcome [1] | outcome [2] | outcome [9]

O=C(CCCN1C(=O)/C(=C\c2cccc(Br)c2)SC1=S)Nc1cccnc1
inactive: outcome [1] | outcome [2] | outcome [9]
